# Reference: PubChem BioAssay AID602438 (Sanford-Burnham Center for Chemical Genomics, 2012)
# In all, about 360,000 compounds went through this assay and about 3,100 (0.86%) were called active. The sample holds actives, similar compounds and a random draw of the others, so the mix is not that of the screen. A number with no mark means an inactive call.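 The calls were made as follows: active = inhibition or corrected inhibition above about 18%, plus a signal ratio from 0.5 to 1.5 (limit read from the data, passing the limit was not always enough); inactive = the rest.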
# Biological target: Neuropilin-1 (Homo sapiens) (UniProt O14786)
# Assay: NRP-1/CendR peptide interaction modulators – biochemical, fluorescence polarization, uHTS, primary screen (AID 602438)
# Conditions: FAM-RPARPAR peptide binding to NRP-1, fluorescence polarization; at 25 µM; hits give high values
# Chain of Neuropilin-1 (Homo sapiens) (O14786 whole entry, looked up): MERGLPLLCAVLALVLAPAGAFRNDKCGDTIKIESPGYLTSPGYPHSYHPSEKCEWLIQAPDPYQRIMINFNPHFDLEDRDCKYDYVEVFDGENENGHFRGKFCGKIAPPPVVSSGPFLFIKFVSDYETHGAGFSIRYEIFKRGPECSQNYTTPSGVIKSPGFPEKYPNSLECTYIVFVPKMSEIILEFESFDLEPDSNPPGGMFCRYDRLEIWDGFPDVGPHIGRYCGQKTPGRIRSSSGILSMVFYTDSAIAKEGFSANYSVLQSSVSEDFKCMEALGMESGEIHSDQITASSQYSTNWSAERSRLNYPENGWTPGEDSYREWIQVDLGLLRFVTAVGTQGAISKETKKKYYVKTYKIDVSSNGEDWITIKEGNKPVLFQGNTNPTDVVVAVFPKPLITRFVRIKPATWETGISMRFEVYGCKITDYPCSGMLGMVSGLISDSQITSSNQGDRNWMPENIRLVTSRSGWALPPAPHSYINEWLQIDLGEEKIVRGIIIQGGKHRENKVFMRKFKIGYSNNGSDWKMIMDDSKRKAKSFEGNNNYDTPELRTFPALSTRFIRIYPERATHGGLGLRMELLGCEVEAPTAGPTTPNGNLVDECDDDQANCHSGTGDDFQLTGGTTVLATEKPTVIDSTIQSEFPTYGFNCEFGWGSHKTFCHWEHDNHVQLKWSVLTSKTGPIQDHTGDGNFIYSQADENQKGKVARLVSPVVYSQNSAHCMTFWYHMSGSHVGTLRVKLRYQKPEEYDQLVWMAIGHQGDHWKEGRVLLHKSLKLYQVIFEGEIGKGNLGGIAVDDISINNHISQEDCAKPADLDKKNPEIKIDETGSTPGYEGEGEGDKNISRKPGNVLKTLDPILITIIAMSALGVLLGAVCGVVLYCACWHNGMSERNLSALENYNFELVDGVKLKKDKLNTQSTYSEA
row,SMILES,inhibition
1,COc1ccc(CNC(=O)C2CCN(S(C)(=O)=O)CC2)cc1,-11.1%
2,Cn1c(NN)nc2sc3c(c2c1=O)CCC3,17.4% (active)
3,CC(=O)N1c2ccc(S(=O)(=O)N3CCC(C(=O)NC4CCCCC4C)CC3)cc2CC1C (configuration not stated),21.3% (active)
4,COc1ncnc2c1ncn2CCCNCCN1CCOCC1,1%
5,CN(C(=O)C1CCN(c2ncnc3c2nc2n3CCCCC2)CC1)C1CCCCC1,18.4% (active)
6,CCc1cc2c(=O)c(-c3ccon3)c(N)oc2cc1OC,36.1% (active)
7,CN(CC(=O)NCCc1ccc(S(N)(=O)=O)cc1)CC(=O)Nc1ccc(F)c(F)c1F,7.4%
8,O=C1/C(=C/c2cccs2)CCC1C1CCCC1 (configuration not stated),2.8%
9,Cc1ccc(C)c(N(CC(=O)NCc2ccco2)C(=O)CCC(=O)Nc2ccccn2)c1,-4.5%
10,O=C1CCC/C=C\C[C@@H](CC(=O)N(CCO)Cc2ccccc2)C(=O)NCCO1,4.9%
11,Cc1cc(C)c(S(=O)(=O)N2CCCC2CNC(=O)c2ccc3c(c2)OCO3)c(C)c1 (configuration not stated),-6.7%
12,Cc1cc(C)c(CN2CCN(C(=O)Cn3ccc(NC(=O)OCc4ccccc4)nc3=O)CC2)c(C)c1,3.3%
13,COc1cccc(-c2ccc3c(c2)N(Cc2ccccc2OC)C(=O)C(C)S3)c1 (configuration not stated),21.5% (active)
14,O=C(Cc1ccccc1Cl)N1CCN(c2ccccn2)CC1,-9.5%
15,C#CC(C)(C)NC(=O)c1cnc(-c2ccccc2)nc1-c1ccccc1,-0.8%
16,Cc1cc(Cl)c2oc(C(=O)N(C)C(C)c3ccccn3)c(C)c2c1 (configuration not stated),9.3%
17,COC(=O)CCCC1=CC2=CC(=O)C(C)(OC(=O)c3cccs3)C(=O)C2=CN1CC1CC1 (configuration not stated),36.2% (active)
18,COc1ccccc1N(CC(=O)N1CCCCC1)S(=O)(=O)c1ccccc1,-3.8%
19,Cc1c(CC(=O)N2CCN(C(=O)C3COc4ccccc4O3)CC2)c(=O)oc2c(O)c(O)ccc12 (configuration not stated),-49.5%
20,N#Cc1ccc(C(=O)Nc2nc(-c3cccs3)c(C(=O)C(F)(F)F)s2)cc1,2.3%
21,O=C(NCCCCO)C(F)(F)C(F)(F)C(F)(F)C(=O)NCCCCO,11.3%
22,CSCC[C@H](NC(=O)CCCn1nnc2ccccc2c1=O)C(=O)O,-1.8%
23,CCNC(=O)N(CC)C[C@H]1N[C@@](CC)(C(=O)OC)[C@H]2C(=O)N(Cc3ccccc3)C(=O)[C@@H]12,-9.5%
24,CCOC(=O)c1cc2cc(C)ccc2[nH]1,1.1%
25,Cc1ccc(S(=O)(=O)N(CC(=O)NCCSC2CCCCC2)c2ccccc2F)cc1,-1.5%
26,COC(CNC(=O)c1ccc2c(c1)ncn2-c1cc(C)cc(C)c1)OC,-2.4%

row,SMILES,inhibition
1,CC(=O)OCc1cc(=O)n(C)c(=O)n1C,14.5%
2,O=C1CCC(Cc2ccccc2)N1 (configuration not stated),-7%
3,CCN(Cc1ccncc1)C(=O)CCc1ccccc1,9.5%
4,CCOCCC(=O)Nc1ccc2c(c1)c(=O)n(C)n2-c1ccc2ccccc2c1,-1.8%
5,COc1cccc2c(O)cc(=O)n(C)c12,19.9% (active)
6,Cc1ccc(S(=O)(=O)N2CCN(S(=O)(=O)N3CCOCC3)CC2)cc1,0%
7,COC(=O)C1(C(=O)OC)C[C@H](c2ccccc2)N(Cc2ccccc2OC)[C@@H]1c1ccccc1,18.8%
8,COC(=O)c1c(NC(=O)COC(=O)[C@@H](NS(=O)(=O)c2ccccc2)C(C)C)sc2c1CCC2,-8.2%
9,Cc1ccc(C(=O)COC(=O)c2cccc(N3C(=O)c4c(C)nc5ccccc5c4C3=O)c2)cc1C,-9.4%
10,Cc1cc(Cl)c2oc(C(=O)NC(C)c3ccncn3)c(C)c2c1 (configuration not stated),1.3%
11,CCCN1C2CCCC1CC(NC(=O)NC13CC4CC(CC(C4)C1)C3)C2 (configuration not stated),5.4%
12,CN(CCCNC(=O)CN1C(=O)CC(C)(C)S(=O)(=O)c2ccccc21)C1CCCCC1,12.4%
13,COc1ccc(C2CC(c3cccs3)=NN2C(=O)CSc2nnc(N)s2)cc1OC (configuration not stated),0.7%
14,COc1ccc(C(C(=O)NCc2ccccc2)n2c(=O)c(-c3ccccc3)nc3ccccc32)cc1 (configuration not stated),-0.4%
15,O=P(c1cccs1)(c1cccs1)c1cccs1,6.4%
16,CCOC(=O)N1CCN(C(c2ccnc3ccccc23)c2nnnn2-c2c(C)cccc2C)CC1 (configuration not stated),-13.7%
17,CC1C(=O)N(Cc2cn(CC3CCCCC3)nn2)CCS(=O)(=O)N1Cc1ccc(-c2cccc(N(C)C)c2)cc1 (configuration not stated),-7%
18,CC(Oc1cccc(Cl)c1)C(=O)NC1CC(C)(C)NC(C)(C)C1 (configuration not stated),24.2% (active)
19,Cc1cc(=O)oc2c(C)c(OCC(=O)NCCc3ccc(S(N)(=O)=O)cc3)ccc12,-18.3%
20,Cc1nc2c(-c3ccc(F)cc3)c(C)nn2c(C)c1CCC(=O)N1CCN(c2ccccn2)CC1,-14.2%
21,CC1CCCCN1CCCNC(=O)Cn1ncc2c([nH]c3ccccc32)c1=O (configuration not stated),6.7%
22,CCCC(=O)NC(Nc1ccccc1OC)C(Cl)(Cl)Cl (configuration not stated),-6.4%
23,CCCOc1ccc(CNC(=O)C2CCN(c3nn4c(=O)cc(C)nc4s3)CC2)cc1,-7.5%
24,C/C=N/NC(=O)CCCC(=O)N/N=C/C,15%
25,Cc1ccc(Cl)cc1N1CCN(C(=O)c2cccc3c(=O)c(C)c(-c4ccccc4)oc23)CC1,31% (active)
26,COc1cc(NC(=O)COC(=O)c2ccc([N+](=O)[O-])s2)cc(OC)c1OC,-5.2%
